Shown are actives, neighbours in structure and some others; about 3.5% of the full set was active somewhere.
GPR151 ag: human GPR151 activation; Q8TDV0; PathHunter beta-arrestin GPR151 cells, luminescence; activation, % at 11.2 µM; 1% of 650,000 active; AID 1508602; in the data active means activation above about 4.9%
FBW7 act: activators of human E3 ligase FBW7; 0.13% of 650,000 active; AlphaScreen FBW7–phospho-cyclin E peptide binding, activator screen; normalized activity (activation), % at 26.1 µM; Q969H0; AID 1259310; in the data active means normalized activity above about 1.9%;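 further: purified mutant Fbw7 with reduced substrate affinity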
TEAD-YAP block: TEAD-YAP interaction inhibition | HEK-TIYL cells, TEAD-Gal4/YAP UAS-luciferase luminescence | inhibition, % at 9.12 µM | 1.4% of 640,000 active; in the data active means inhibition above about 32%
MITF inh: inhibitors of human MITF; O75030; AlphaScreen MITF homodimerization, bead proximity signal; inhibition, % at 2.6 µM; 0.91% of 650,000 active; AID 1259374; in the data active means inhibition above about 50%
MITF inh conf: human MITF inhibition, confirmation | shares compounds with MITF inh | AlphaScreen MITF homodimerization, biotin/His-MITF beads | inhibition, % at 2.6 µM | 16% of 4,700 active | AID 1259372;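 active means inhibition above a cutoff derived from the DMSO control wells, cut at about 28% in these data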;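 further: inhibitors lower the bead chemiluminescence by keeping MITF from dimerizing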
AS interf DR: AlphaScreen optical interference, dose response counter-screen; IC50, µM; shares compounds with MITF inh; AlphaScreen optical interference counterscreen, cell-free; 6% of 480 active; call rule not given here
AlphaScreen intf2: counter-screen: compounds optically interfering with AlphaScreen; shares compounds with MITF inh; LysRS AlphaScreen counterscreen, signal interference, triplicate; inhibition, % at 2.6 µM; 7.6% of 4,700 active; AID 1259376;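 active means inhibition above a cutoff derived from the DMSO control wells, cut at about 30% in these data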
A number is an active result; - = inactive; . = no result shown.

SMILES | GPR151 ag | FBW7 act | TEAD-YAP block | MITF inh | MITF inh conf | AlphaScreen intf2 | others
COc1ccc(CN2CCN(Cc3ccccc3[N+](=O)[O-])CC2)cc1OCc1ccccc1 | - | - | - | 82 | - | -
Cc1ccc(NC(=O)CCNS(=O)(=O)c2ccc3nc(-c4ccccc4)[nH]c3c2)cc1 | - | - | - | - | . | .
CCOc1ccc(NC(=O)CSc2nc3c(sc(=S)n3-c3ccccc3C)c(=O)n2-c2ccccc2)cc1 | - | - | - | - | . | .
COc1ccc(C(=O)Cn2c(N3CCOCC3)nc3c2c(=O)n(C)c(=O)n3C)cc1 | - | - | - | - | . | .
COc1ccc(OC)c(CN2CCN(C3CCC(c4ccccc4)CC3)CC2)c1 (stereo not given) | - | - | - | 54 | - | -
COc1cccc(CN2CCN(C(=O)C3CC3)[C@@H](C)C2)c1 | - | - | - | 62.5 | - | -
Oc1ccc(C(=S)N2CCOCC2)cc1O | - | - | - | - | . | .
CC(C)(C)c1csc(CN2CCN(CC(=O)Nc3ccc4c(c3)OCO4)CC2)n1 | - | - | - | 79.5 | - | -
Cn1c(=O)c(C=O)c(Cl)c2ccc(Cl)cc21 | - | - | - | - | . | .
COc1ccc(OC)c(CN2CCC(N3CCN(CCO)CC3)CC2)c1 | - | - | - | 81 | - | -
Cc1cccn2cc(-c3ccc(NC(=O)CC(C)C)cc3)nc12 | - | - | - | - | . | .
CCOC1=CC(c2ccc3c(c2)OCO3)CC(=O)c2c(C)oc(C)c21 (stereo not given) | - | - | - | 57.1 | 42.4 | - | AS interf DR=-
O=C(Nc1cccc(O)c1)/C(=C/c1ccc([N+](=O)[O-])cc1)NC(=O)c1ccccc1 | - | - | - | 52 | - | -
N[C@@H](Cc1cccc2ccccc12)c1nc2ccc(-c3ccncc3)cc2[nH]1 | - | - | - | - | . | .
O=C(c1ccco1)N1CCN(c2ccc([N+](=O)[O-])c3ncccc23)CC1 | - | - | - | - | . | .
CCOc1cc(CN2CCN(Cc3ccncc3)CC2)ccc1OC | - | - | - | 73 | - | -
O=[N+]([O-])c1cc(C(F)(F)F)ccc1NCCCNS(=O)(=O)c1ccc(Cl)cc1 | - | - | - | - | . | .
OC(CNCCNc1cccc2ccccc12)COCc1ccc(Cl)cc1 (stereo not given) | - | - | - | 53 | - | -
O=S(=O)(c1ccc(OCC(O)CN2CCCC2)cc1)c1ccc(OCC(O)CN2CCCC2)cc1 (stereo not given) | - | - | - | - | . | .
Fc1ccccc1N1CCN(C2CCN(Cc3ccccc3)CC2)CC1 | - | - | - | - | . | .
COC(=O)CSc1nc2sc3c(c2c(=O)n1Cc1ccccc1)CCN(C)C3 | - | - | - | - | . | .
COc1ccc(-c2noc(CN(C(=O)c3ccc(OC)c([N+](=O)[O-])c3)C(C)C)n2)cc1 | - | - | - | - | . | .
O=[N+]([O-])c1cccc(/C=N/NC2=Nc3cccc4cccc2c34)c1 | - | - | - | - | . | .
Cc1cc(OCCCCNCCO)ccc1C(C)C | - | - | - | 61.9 | - | -
CCN1CCN(CC(=O)N/N=C/c2ccc(C(C)C)cc2)CC1 | - | - | - | 52 | - | -
SMILES | GPR151 ag | FBW7 act | TEAD-YAP block | MITF inh | MITF inh conf | AlphaScreen intf2 | others
CCOc1ccc(/C=C2\SC(=S)N(CCC(=O)O)C2=O)cc1 | - | - | - | - | . | .
COc1cc(CN(C)CCN(C)C)cc([N+](=O)[O-])c1O | - | - | - | 56 | - | -
CCN1CCN(CC(=O)Nc2ccccc2)CC1 | - | - | - | 59 | - | -
CCOC(=O)c1ccc(-c2ccc(-c3nc4ccc(S(N)(=O)=O)cc4[nH]3)o2)cc1 | - | - | - | - | . | .
COc1ccc(CN2CCN(Cc3ccc(Br)cc3)CC2)cc1OC | - | - | - | 74 | - | -
Cc1cc(Cl)cc(Cl)c1OCCCCNCCN1CCOCC1 | - | - | - | 62.4 | - | -
COc1cccc(CN2CCN(C3CCCCC3C)CC2)c1OC (stereo not given) | - | - | - | 86.5 | - | -
COCC(C)NC(=O)c1cc2c(=O)n3ccccc3nc2s1 (stereo not given) | - | - | - | - | . | .
O=[N+]([O-])c1cccc(-c2nnc(SCC3CCCO3)o2)c1 (stereo not given) | - | - | - | - | . | .
CC(=O)N(C)c1ccc(NC(=O)c2cccc([N+](=O)[O-])c2C)cc1 | - | - | - | - | . | .
Cc1ccc(N2C(=O)CSC2c2ccc(F)c(F)c2)cc1F (stereo not given) | - | - | - | - | . | .
O=[N+]([O-])c1ccccc1OCCCn1cnc2ccccc21 | - | - | - | 60 | - | -

Screens as filed in PubChem BioAssay.
